Unmarked numbers belong to inactive results. The source made the active and inactive calls. Cut-off read from the data, not from the text of the source, unless noted: active = inhibition above about 33%; inactive = the rest.
Tests used:
[1] = StAR promoter reporter inhibitors, counter-screen for LRH-1 inverse agonist project, cell-based, luminescence, high throughput (AID 651611; in the data active = inhibition above about 28%); details: StAR promoter luciferase reporter counterscreen, at 3.6 µM, active compounds read high
[2] = target: Nuclear receptor subfamily 5 group A member 2 (Homo sapiens) (UniProt O00482); assay: NR5A2 activity suppression in reporter cells – cell-based, luminescence, confirmation (AID 651613; in the data active = inhibition above about 42%;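 note: HEK293T cells co-transfected with LRH-1 and StAR promoter luciferase reporter; 0% = vehicle wells and 100% = parental cells lacking receptor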); details: cell-based LRH-1 luciferase reporter, inverse agonism; at 3.6 µM; active compounds read high
[3] = target: Steroidogenic factor 1 (Homo sapiens) (UniProt Q13285); assay: inverse agonism at SF1 nuclear receptor – cell-based, luminescence, high throughput, counter-screen for LRH-1 inverse agonist project (AID 651614; in the data active = inhibition above about 44%;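 note: cells cotransfected with StAR promoter reporter and SF1 expression vector; 0% = vehicle on cells with receptor and 100% = vehicle on cells lacking receptor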); details: cell-based SF1 luciferase reporter, at 3.6 µM, active compounds read high
[4] = compounds suppressing VP16-driven luciferase signal – cell-based, luminescence, high throughput, counter-screen for LRH-1 inverse agonist project (AID 651615); details: Gal4-VP16 luciferase reporter cells, at 3.6 µM, active compounds read high

Sequence of Nuclear receptor subfamily 5 group A member 2 (Homo sapiens) (O00482 whole entry, looked up): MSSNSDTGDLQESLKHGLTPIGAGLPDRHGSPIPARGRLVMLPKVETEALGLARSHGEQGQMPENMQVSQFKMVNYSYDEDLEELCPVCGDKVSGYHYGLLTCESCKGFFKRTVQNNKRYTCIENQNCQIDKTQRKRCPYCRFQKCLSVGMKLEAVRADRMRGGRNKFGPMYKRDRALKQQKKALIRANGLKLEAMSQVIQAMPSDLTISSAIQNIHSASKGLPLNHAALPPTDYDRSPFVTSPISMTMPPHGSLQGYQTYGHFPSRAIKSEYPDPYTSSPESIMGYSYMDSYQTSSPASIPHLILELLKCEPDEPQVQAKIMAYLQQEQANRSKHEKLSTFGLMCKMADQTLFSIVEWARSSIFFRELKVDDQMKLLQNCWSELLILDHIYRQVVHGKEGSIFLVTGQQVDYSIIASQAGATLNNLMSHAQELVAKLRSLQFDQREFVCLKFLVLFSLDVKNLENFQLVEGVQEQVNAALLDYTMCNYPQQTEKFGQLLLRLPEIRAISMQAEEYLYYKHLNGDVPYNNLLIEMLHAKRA
Sequence of Steroidogenic factor 1 (Homo sapiens) (Q13285 whole entry, looked up, the tested form may be a part): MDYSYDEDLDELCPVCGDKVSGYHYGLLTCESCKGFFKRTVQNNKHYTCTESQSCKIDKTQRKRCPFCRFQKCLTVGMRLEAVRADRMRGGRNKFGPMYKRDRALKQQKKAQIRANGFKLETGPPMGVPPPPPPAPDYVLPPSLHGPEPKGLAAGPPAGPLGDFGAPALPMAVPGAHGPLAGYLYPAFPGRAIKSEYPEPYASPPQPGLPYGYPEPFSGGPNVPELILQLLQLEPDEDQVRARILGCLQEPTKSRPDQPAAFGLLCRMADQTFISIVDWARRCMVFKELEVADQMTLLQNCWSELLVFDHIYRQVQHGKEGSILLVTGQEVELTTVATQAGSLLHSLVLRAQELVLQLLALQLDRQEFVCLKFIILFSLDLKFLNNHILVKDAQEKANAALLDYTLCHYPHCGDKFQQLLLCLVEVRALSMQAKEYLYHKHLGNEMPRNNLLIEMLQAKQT

Row | SMILES | inhibition [1] | inhibition [2] | inhibition [3] | inhibition [4]
1 | O=C1/C(=C/c2ccccc2)CN(C(=O)CCN2CCOCC2)C/C1=C\c1ccccc1 | 21.9% | 44.3% (active) | 56.7% (active) | 55.2% (active)
2 | NC(=O)COc1ccc2c3c(c(=O)oc2c1)CCCCC3 | -1.98% | 40.5% | 41.6% | 0.54%
3 | CC(C)(Oc1ccc(Cl)cc1)C(=O)OCC(=O)NCCc1ccccc1 | 10.5% | 45.2% (active) | 46.8% (active) | 4.06%
4 | O=[N+]([O-])c1ccc(S(=O)Cc2ccccc2)c([N+](=O)[O-])c1 (stereo unspecified) | 8.41% | 43.5% (active) | 22.4% | 16.7%
5 | O=C(CSc1cc(Cl)ccc1Cl)Nc1ccc(N2CCOCC2)cc1 | 1.91% | 63.9% (active) | 65.3% (active) | 3.31%
6 | CCCCCCCCN1C(=O)[C@H](CC(=O)NCC23CC4CC(CC(C4)C2)C3)C[C@@]2(C(=O)OCC)CCCC=C12 | 22.3% | 24.8% | 17.4% | 14.6%
7 | CC1(C)CC(=O)C=C(c2ccc3ncccc3c2)C1 | 13.7% | 52.2% (active) | 52.9% (active) | 14.3%
8 | CC(C)C(=O)N1CCN(c2ccccc2NC(=O)c2ccc([N+](=O)[O-])o2)CC1 | 10.9% | 59.1% (active) | 42.2% | 25%
9 | O=C(Nc1ccc([N+](=O)[O-])cc1)c1cccc([N+](=O)[O-])c1 | 8.52% | 65.6% (active) | 64.5% (active) | -15.3%
10 | O=[N+]([O-])c1cnccc1Nc1cccc(F)c1 | 11.5% | 62.3% (active) | 55.1% (active) | 10%
11 | COCCn1c(SCC(=O)Nc2ccc(NC(C)=O)cc2)nc2ccccc2c1=O | 17% | 57.9% (active) | 52% (active) | 2.35%
12 | CCOc1ccc(OCCC(=O)OCC(=O)Nc2ccc3c(c2)OCCO3)cc1 | -6.27% | 41.5% (active) | 37.1% | -6.23%
13 | CCN(CC)S(=O)(=O)c1ccc(NC(=O)c2ccc(CN3CCOCC3)cc2)cc1 | 23.9% | 57.5% (active) | 57.4% (active) | 54.4% (active)
14 | C=CCNc1sc(C(=O)c2ccccc2)c(N)c1C#N | 13.8% | 43.6% (active) | 47.7% (active) | 6.37%
15 | O=C(COc1ccc2ccc(=O)oc2c1)Nc1ccc(N2CCOCC2)cc1 | 13.3% | 57.3% (active) | 45.5% (active) | -5.4%
16 | O=C(CN1C(=O)NC2(CCCCCC2)C1=O)Nc1ccc([N+](=O)[O-])cc1 | 25.1% | 63.1% (active) | 59.6% (active) | 9.06%
17 | O=C(Nc1ccc(C(=O)N2CCOCC2)cc1)c1cccc([N+](=O)[O-])c1 | 1.39% | 48.4% (active) | 41.9% | -0.69%
18 | Clc1ccc(Cn2ncc3c(NCc4ccccc4)ncnc32)cc1 | 43.3% (active) | 59.4% (active) | 51.4% (active) | 14.4%
19 | N#Cc1ccc(NC(=O)COc2ccc(-n3cnnn3)cc2)cc1 | 11.7% | 38.2% | 35.9% | -2.83%
20 | O=C(Nc1ccc(N2CCOCC2)c(Cl)c1)c1ccc([N+](=O)[O-])o1 | -80.2% | 9.33% | 35.9% | -84.8%
21 | CCOc1ccc(CCNC(=O)COC(=O)c2c(C)nn(-c3ccccc3)c2C)cc1OCC | 3.09% | 41.6% (active) | 28.1% | 2.25%
22 | O=C(Nc1ccccn1)c1ccc([N+](=O)[O-])o1 | 14.3% | 58.2% (active) | 59.1% (active) | -16.1%
23 | O=C(Nc1ccccc1C(=O)Nc1nccs1)c1ccccc1 | 15.4% | 52.8% (active) | 47.8% (active) | 2.34%
24 | CCC(C)n1c(SCC(=O)NCCc2ccc(S(N)(=O)=O)cc2)nc2ccsc2c1=O (stereo unspecified) | 10.6% | 48.7% (active) | 52.6% (active) | -3.41%
